NadD block = blocks S. aureus nicotinate mononucleotide adenylyltransferase | inhibition, % at 20 µM | 360,000 compounds, 0.78% hits | purified NadD enzyme, colorimetric absorbance read-out; in the data active = inhibition above about 26%
Cardio protect = modulators protecting cardiomyocytes from myocardial damage; H9c2 cardiomyocytes, H2O2 injury protection, ATPLite, 2 h; protection from H2O2 cell death, % at 20 µM; 360,000 compounds, 0.63% hits; AID 588492;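 active = compounds giving at least 50% protection of heart cells from peroxide-induced death in the single-dose screen, raw or plate-pattern-corrected value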;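 also: 0% = DMSO wells with peroxide and 100% = DMSO wells without peroxide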
PfG6PD inh = PfG6PD (Plasmodium falciparum) enzyme inhibition; 350,000 compounds, 0.78% hits; PfGluPho enzyme, NADPH resazurin-diaphorase fluorescence; inhibition, % at 20 µM; AID 504690;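 active = inhibition reaching at least a set limit at 20 µM in the primary screen, cut at about 59% in these data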;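 also: 0% = DMSO wells with substrate and 100% = DMSO wells lacking glucose-6-phosphate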
APOBEC3A inh = inhibitors of human APOBEC3A DNA deaminase; recombinant A3A, FAM/TAMRA ssDNA deamination fluorescence; 330,000 compounds, 0.41% hits; inhibition, % at 20 µM; P31941; AID 493011;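 active = at least 40% inhibition at 20 µM here, with at most 30% in a related deaminase screen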;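 also: plate controls were A3A with DMSO for no effect and wells lacking A3A enzyme for full effect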
Target sequence (P31941 whole entry, looked up): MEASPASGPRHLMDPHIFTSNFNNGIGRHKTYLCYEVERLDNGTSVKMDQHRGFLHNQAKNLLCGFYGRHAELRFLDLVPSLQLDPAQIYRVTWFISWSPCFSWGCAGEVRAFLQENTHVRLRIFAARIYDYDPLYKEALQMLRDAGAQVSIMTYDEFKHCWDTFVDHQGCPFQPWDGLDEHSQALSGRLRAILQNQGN
TAG inh = reduces triacylglycerol accumulation in H9c2 cells; Nile Red lipid (TAG) fluorescence; cells loaded with 200 µM oleic acid; inhibition, % at 12.5 µM; 230,000 compounds, 0.66% hits; AID 651582;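 active = pattern-corrected inhibition of lipid staining of at least 50% with the nuclear-stain viability signal not falling by more than 50%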;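 also: 0% = DMSO wells and 100% = triacsin C control wells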
APOBEC3G inh = APOBEC3G (human) deaminase inhibition | AID 493012 | recombinant A3G, ssDNA deamination FAM/TAMRA fluorescence | Q9HC16 | 330,000 compounds, 0.28% hits | inhibition, % at 20 µM;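 active = inhibition of at least 40% at 20 µM, with no more than 30% in the related APOBEC3A deaminase screen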;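 also: plate controls were DMSO wells with A3G for no effect and wells lacking A3G enzyme for full effect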
A3G conf = APOBEC3G (human) deaminase inhibition, confirmed | AID 493152 | inhibition, % at 20 µM | recombinant A3G ssDNA deaminase, UDG/FAM-TAMRA fluorescence | 890 compounds, 72% hits | shares compounds with APOBEC3G inh;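 active = inhibition reaching a set limit in any replicate at 20 µM, the limit being 80% of the first screen's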
UDG A3G counter = E. coli UDG inhibition in APOBEC3G counter-screen; shares compounds with APOBEC3G inh; UDG counterscreen, FAM/TAMRA oligo fluorescence; inhibition, % at 20 µM; 710 tested, under 10 active;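 active = compounds giving 40% or more inhibition at 20 µM in any one of the three replicates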;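 also: plate controls were DMSO wells with UDG and oligo for no effect and DMSO wells lacking both for full effect; inhibitors lower the FAM signal released by uracil excision and alkaline cleavage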
Target sequence (P12295 whole entry, looked up): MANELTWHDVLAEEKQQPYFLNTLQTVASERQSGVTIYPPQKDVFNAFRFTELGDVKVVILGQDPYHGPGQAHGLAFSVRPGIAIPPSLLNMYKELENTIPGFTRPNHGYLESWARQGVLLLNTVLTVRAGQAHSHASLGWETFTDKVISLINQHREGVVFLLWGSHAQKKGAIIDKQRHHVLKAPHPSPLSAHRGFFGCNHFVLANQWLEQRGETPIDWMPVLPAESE
PfG6PD confirm = confirmation of Plasmodium falciparum G6PD inhibitors | recombinant PfGluPho, NADPH-diaphorase-resazurin fluorescence | shares compounds with PfG6PD inh | 2,400 compounds, 34% hits | inhibition, % at 20 µM | AID 504753;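 active = inhibition of at least 50% at 20 µM in any single replicate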;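 also: 0% = DMSO with substrate and 100% = DMSO lacking glucose-6-phosphate substrate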
Diaph ctr 10uM = inhibits diaphorase or oxidizes, flagging false PfG6PD hits. shares compounds with PfG6PD inh. diaphorase-coupled resazurin reduction, fluorescence, NADPH 10 uM. inhibition, % at 20 µM. 820 compounds, 39% hits. AID 504862;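 active = average inhibition reaching 50% or more with the compound at 20 µM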;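 also: resorufin red fluorescence formed as diaphorase reduces resazurin using NADPH; 0% = DMSO with enzyme and 100% = DMSO without enzyme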
Diaphorase 30uM = inhibits diaphorase or oxidizes, flagging false PfG6PD hits | shares compounds with PfG6PD inh | Diaphorase/resazurin coupled assay, resorufin fluorescence, 30 uM NADPH | inhibition, % at 20 µM | 820 compounds, 29% hits;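 active = inhibition averaging 50% or more, tested at 20 µM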;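 also: 0% = DMSO with enzyme and 100% = DMSO wells lacking diaphorase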
NadD conf = NadD (S. aureus) inhibition, single concentration confirmation. shares compounds with NadD block. purified S. aureus NadD, colorimetric enzyme assay. inhibition, % at 20 µM. 2,000 compounds, 13% hits. AID 624309; in the data active = inhibition mostly above about 42%, no sharp cut-off; inactive = mostly below about 42%
Starred values were filed as active, the others as inactive; ! = not active in a repeat. This is a sample that favours compounds with a hit; in the whole collection about 2.9% have one here.

`Cc1cc(=O)n2[nH]c(-c3ccsc3-n3c(C)ccc3C)cc2n1` gave NadD block 31*, Cardio protect -3, PfG6PD inh 37, APOBEC3A inh 29, TAG inh 5, APOBEC3G inh 43*, A3G conf 44*, UDG A3G counter -5 and NadD conf 16.
For COc1ccc(C(CNC(=O)Nc2cccc(C)c2)N2CCN(C)CC2)cc1 (stereo unspecified) the results were NadD block -4, Cardio protect 14, PfG6PD inh -5, APOBEC3A inh -2 and APOBEC3G inh 5.
For CCOC(=O)C1CCCN(C(=O)Cn2sc3nc(C)cc(C)c3c2=O)C1 (stereo unspecified) the results were NadD block -1, Cardio protect -41, PfG6PD inh 68*, APOBEC3A inh -5, TAG inh 9, APOBEC3G inh 50*, A3G conf 78*, UDG A3G counter -4, PfG6PD confirm 52*, Diaph ctr 10uM -18 and Diaphorase 30uM -20.
For O=C(NC1CCCCCC1)c1ccc([N+](=O)[O-])s1 the results were NadD block 1, Cardio protect -9, PfG6PD inh 15, APOBEC3A inh -2, TAG inh 13 and APOBEC3G inh -11.
Cc1ccc(Cc2c(-c3ccc(Br)cc3)nc3ccc(Cl)cn23)cc1 was read as NadD block 17 and Cardio protect -7.
`NS(=O)(=O)c1ccc(CCNC(=O)CSc2ncnc3ccccc23)cc1` gave NadD block 1, Cardio protect 17, PfG6PD inh -1, APOBEC3A inh 35, TAG inh 12 and APOBEC3G inh -4.
`COc1cc(/C=N/N2CCN(Cc3ccc(C)cc3)CC2)cc(OC)c1O` gave NadD block 13, Cardio protect 1, PfG6PD inh 79*, APOBEC3A inh 1, APOBEC3G inh 54*, A3G conf -1 and PfG6PD confirm 16.
CCCCOc1ccc(N(CC(=O)NC2CCCCC2)C(=O)CCC(=O)Nc2ccccn2)cc1 was read as NadD block 1, Cardio protect -4, PfG6PD inh 3, APOBEC3A inh -3 and APOBEC3G inh -8.
`Cc1cc(-c2csc(N)n2)c(C)n1C` gave NadD block 75*, Cardio protect -5, PfG6PD inh 64*, APOBEC3A inh 7, TAG inh 2, APOBEC3G inh 44*, A3G conf 17*, UDG A3G counter -3, PfG6PD confirm -7 and NadD conf -8.
C[C@@H]1CN([C@@H](C)CO)C(=O)CCCn2nncc2CO[C@@H]1CN(C)S(=O)(=O)c1cccs1 was read as NadD block -4, Cardio protect 8, PfG6PD inh -10 and TAG inh 6.
For COc1cc(C(=S)N2CCN(c3cccc(Cl)c3)CC2)ccc1O the results were NadD block 6, Cardio protect -12, PfG6PD inh 48, APOBEC3A inh -1, TAG inh 8, APOBEC3G inh 50*, A3G conf 40*, UDG A3G counter -4 and PfG6PD confirm 20.
`c1ccc(SSc2ccccn2)nc1` gave NadD block 5, Cardio protect 8, PfG6PD inh 68*, APOBEC3A inh -4, TAG inh 7, APOBEC3G inh 64*, A3G conf 88*, UDG A3G counter -4, PfG6PD confirm 58*, Diaph ctr 10uM -24 and Diaphorase 30uM -27.
`Cc1cc(-n2c(C)cc(C(=O)COc3ccc(F)c(F)c3)c2C)no1` gave NadD block -2, Cardio protect -14, PfG6PD inh 61*, APOBEC3A inh -2, TAG inh -24, APOBEC3G inh -6 and PfG6PD confirm 9.
CCN(c1ccc(C(=O)CSc2nnc(C3CC3)n2C2CC2)cc1)S(C)(=O)=O was read as NadD block 1, Cardio protect -4, PfG6PD inh 12, APOBEC3A inh 2, TAG inh -13 and APOBEC3G inh 0.
N#CC1=C2SCN(c3ccccc3)CN2C(=O)CC1c1cccs1 (stereo unspecified) was read as NadD block 44*, Cardio protect 3, PfG6PD inh 71*, APOBEC3A inh 7, TAG inh 10, APOBEC3G inh 48*, A3G conf 55*, UDG A3G counter -2, PfG6PD confirm 36 and NadD conf 16.
COC(=O)CCC(=O)NC(=S)Nc1sc(C)c(C)c1C(N)=O was read as NadD block -4, Cardio protect 5, PfG6PD inh 5, APOBEC3A inh -7, TAG inh 43 and APOBEC3G inh 2.
For CC(C)Cn1c(N)c(C(=O)COC(=O)c2cc(-c3ccco3)nc3ccccc23)c(=O)n(C)c1=O the results were NadD block 53*, Cardio protect 14, PfG6PD inh 71*, APOBEC3A inh 40, TAG inh 12, APOBEC3G inh 17, PfG6PD confirm 4 and NadD conf 20.
Screening O=C1C=C(c2cc3ccccc3s2)CCC1 returned NadD block -1, Cardio protect -2, PfG6PD inh 14, APOBEC3A inh -2 and APOBEC3G inh -9.
`CN1CCN(S(=O)(=O)c2ccc(F)cc2)CC1` gave NadD block 4, Cardio protect 5, PfG6PD inh -10 and TAG inh 12.
`Cc1c2cnn(CC(=O)Nc3c(F)c(F)cc(F)c3F)c(=O)c2c(C)n1Cc1ccccc1F` gave NadD block 32*, Cardio protect -9, PfG6PD inh -8, APOBEC3A inh 27, TAG inh 12, APOBEC3G inh 45*, A3G conf 48*, UDG A3G counter -2 and NadD conf 46.
Screening COc1cc(N=c2ssnc2Cl)c(OC)cc1Cl returned NadD block 0, Cardio protect 0, PfG6PD inh 105*!, APOBEC3A inh 2, TAG inh -11, APOBEC3G inh 67*, A3G conf 82*, UDG A3G counter -3, PfG6PD confirm 64*, Diaph ctr 10uM -15 and Diaphorase 30uM -18.

Screening results (PubChem)
